Vaccinia Venus: inhibitors of vaccinia virus (Venus reporter) | Potency, µM (highest dose often 36.5 µM), most hits filed as inhibitors | AID 720580 | actives 0.46% (n = 330,000) | Vaccinia virus Venus reporter expression, fluorescence; calls by dose curve; tested in A549 cells; further: nearly all actives have a fitted effect of over 30% in size
HCV inh: blocks hepatitis C virus; Potency, µM (doses to about 41.8 µM), most hits filed as inhibitors; Huh7.5.1 HCVcc-Cre infection, luciferase reporter, 44 h; actives 3.4% (n = 340,000)
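A cell-based infection assay in which seeded cells (1,000 per well) receive test compound after 4 h, are inoculated with HCVcc-Cre at approximately 0.5 moi, and are incubated 44 h before luminescence detection.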
VACV mCherry inh: inhibitors of vaccinia virus infection (mCherry reporter signal); Vaccinia virus mCherry reporter infection, fluorescence; Potency, µM (titrated, usually from 36.5 µM), most hits filed as inhibitors; actives 0.63% (n = 310,000); AID 720579; calls by dose curve; tested in A549 cells; further: nearly all actives have a fitted effect of over 35% in size
HCV confirm: confirmation of hepatitis C virus inhibitors; Potency, µM (doses to about 41.8 µM), most hits filed as inhibitors; shares compounds with HCV inh; actives 78% (n = 640); HCVcc-Cre infectious virus cell assay, luciferase, inhibition; further: nearly all actives have a fitted effect of over 80% in size
HCV cytotox: toxic to HCV host cells, flagging false HCV inhibitors | Potency, µM (series often up to 41.8 µM), usual class: inhibitors | HCV host cell line cytotoxicity counterscreen | actives 22% (n = 640) | shares compounds with HCV inh;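 further: 44 h compound exposure; nearly all actives have a fitted effect of over 55% in size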
Of the large screens only hits and unclear results are named; the others gave an inactive call (follow-up assays come after a bar, where shown); ! = a repeat was not active. A selection: hits, their analogues and other compounds. The true share with any hit is near 3.3%. Unless noted, the call rests on the fitted dose curve; in most records, active means well fitted curve in the direction sought with a large enough effect; inconclusive means small, poorly fitted or top-dose-only effect, or another doubt; inactive means no such curve, though single readings can be large; an effect the other way counts as inactive or inconclusive.

Cc1ccc(C(=O)Nc2ccccc2N2CCCCC2)cc1[N+](=O)[O-]	HCV inh 2.2µM | HCV confirm 16µM | HCV cytotox 28µM
COc1ccc(NC(=O)C(OC)c2ccccc2)cc1Cl (stereo not given)	none
C=C1C(=O)O[C@@]23[C@H]1CC[C@@H](C)[C@@H]2CC[C@@]1(C)O[C@@H]31	Vaccinia Venus inconclusive, HCV inh 2.82µM, VACV mCherry inh inconclusive | HCV confirm inconclusive | HCV cytotox inactive
N=c1c2c(ncn1CCCO)Oc1ccc3ccccc3c1C2c1ccccc1 (stereo not given)	HCV inh inconclusive
CCSc1nc2c(c(=O)[nH]c(=O)n2C)n1Cc1ccc(Cl)cc1	none (no result: VACV mCherry inh)
COc1ccc(/C=N/NC(=O)c2ccccc2O)cc1Cn1cc([N+](=O)[O-])cn1	none
CCCCSc1nc2sc3c(c2c(=O)n1-c1ccc(OC)cc1)CCN(C)C3	VACV mCherry inh inconclusive
CCCCCNc1nc2sc3c(c2c(=O)n1-c1cccc(Cl)c1)CCN(C)C3	HCV inh 1µM | HCV confirm 2.2µM | HCV cytotox inactive
COc1ccc(C(=O)NCCCCNC(=O)c2ccc(OC)c(OC)c2)cc1OC	none (no result: Vaccinia Venus, VACV mCherry inh)
CN(C(=O)c1ccc(NC(=O)Cc2cccc(NC(=O)C3CCCN(C(=O)CCc4ccccc4)C3)c2)cc1)C1CC1 (stereo not given)	none
CC(=O)Nc1cccc(C(=O)OCC(=O)NC(=O)C2CCCCC2)c1	none (no result: HCV inh)
COC(=O)C1[C@H]2SC(C)(C)C(C(=O)OC)N2C(=O)N1Cc1ccccc1 (stereo not given in full)	none (no result: HCV inh)
O=C(Nc1ccc([N+](=O)[O-])cc1)Nc1ccc(OC(F)F)c(Cl)c1	Vaccinia Venus 8.91µM, HCV inh inconclusive, VACV mCherry inh inconclusive | HCV confirm 7.05µM | HCV cytotox 8.87µM
Cc1cc(Br)ccc1NC(=O)COC(=O)c1ccccc1OCC(=O)N(C)C	none (no result: HCV inh)
Cc1ccc(CNC(=O)Cn2ccn(-c3ccc(C)c(C)c3)c(=O)c2=O)cc1	none (no result: HCV inh)
OC(C[n+]1c(Cl)ccc2ccccc21)c1ccccc1 (stereo not given)	none (no result: HCV inh)
c1coc(-c2cc3nc(NCc4ccc5c(c4)OCO5)ccn3n2)c1	none (no result: HCV inh)
CCOC(=O)c1cccc(NC(=O)c2cc3sccc3n2Cc2ccc(Cl)cc2)c1	none (no result: HCV inh)
Cc1cc(C)cc(N=c2c([N+](=O)[O-])nn(-c3ccc(Cl)cc3)n2O)c1	HCV inh inconclusive | HCV confirm 15.8µM | HCV cytotox inactive
Cn1c(SCC(=O)NCC2CCCO2)ncc(C(=O)Nc2ccccc2)c1=O (stereo not given)	HCV inh 5.01µM | HCV confirm inactive | HCV cytotox inactive
O=C(NCC(c1ccc2c(c1)OCO2)N1CCN(c2ccccc2)CC1)C(=O)Nc1ccc(F)cc1 (stereo not given)	none (no result: HCV inh)
Cc1cccc(NC(=O)c2ccc([N+](=O)[O-])s2)n1	none (no result: Vaccinia Venus, VACV mCherry inh)
Cc1cccc(-n2c3nc(=O)n(C)c(=O)c-3cc3c(C)nn(-c4ccccc4)c32)c1C	none (no result: HCV inh)
COc1ccc(Cl)cc1N(C)c1nc(N2CCN(S(=O)(=O)c3ccc(C)cc3)CC2)c2ccccc2n1	none (no result: HCV inh)
CCOC(CCNC(=O)c1cc2c(=O)[nH]c3ccccc3c2s1)OCC	none (no result: Vaccinia Venus, VACV mCherry inh)
COCCNC(=S)N1CCC(C(=O)c2ccc(Cl)cc2)CC1	none (no result: HCV inh)
CCCCSc1nc2sc3c(c2c(=O)n1-c1ccccc1)CCN(C)C3	HCV inh inconclusive (no result: Vaccinia Venus, VACV mCherry inh) | HCV confirm 13µM | HCV cytotox inactive
C/C(=N\NC(N)=S)C1=CCC2C3CC[C@H]4CC(O)CC[C@]4(C)C3CC[C@]12C (stereo not given in full)	HCV inh inconclusive (no result: Vaccinia Venus, VACV mCherry inh) | HCV confirm 7.91µM | HCV cytotox inactive
COc1cc(C(=O)NCCNc2nc3c(C)cccc3cc2C#N)cc(OC)c1OC	none (no result: HCV inh)
CNc1ccc(Br)cc(C(=O)/C=C/c2cc(OC)ccc2OC)c1=O	HCV inh 5.01µM (no result: Vaccinia Venus, VACV mCherry inh) | HCV confirm inconclusive | HCV cytotox inactive
COc1ccc(CCNC(=O)Cn2c(=O)n(Cc3ccco3)c(=O)c3ccc(Cl)cc32)cc1OC	HCV inh 11.2µM!
CC(CC(O)C1OC1(C)C)C1CCC2(C)C3=CCC4C(C)(C)C(=O)CCC4(C)C3CC[C@@]12C (stereo not given in full)	none (no result: HCV inh)
O=C(Nc1ccc(Cl)c(Cl)c1)Nc1nnc(CC2=CCCCC2)s1	HCV inh 2.82µM (no result: Vaccinia Venus, VACV mCherry inh) | HCV confirm 7.05µM | HCV cytotox 7.91µM
O=C(CSc1nccc(-c2cccs2)n1)Nc1cccc(Cl)c1	HCV inh inconclusive, VACV mCherry inh inconclusive
Nc1nc2c(ncn2[C@@H]2O[C@H](CNCC3=Cc4cc(O)ccc4OC3)[C@@H](O)[C@H]2O)c(=O)[nH]1	none (no result: HCV inh)
CCOC(=O)CNC(=O)c1cc2c(=O)n(CC)c3ccccc3c2s1	none (no result: HCV inh)
Cc1cc(C)nc(-n2nc(C)c(Br)c2Nc2ccc(Br)cc2)n1	none (no result: Vaccinia Venus, VACV mCherry inh)
COc1ccccc1N1CCN(C(=O)C(=O)c2c(C)[nH]c3ccccc23)CC1	none (no result: Vaccinia Venus, VACV mCherry inh)
Cc1cc2nc(C3CCN(Cc4nnnn4Cc4ccccc4)CC3)[nH]c2cc1C	Vaccinia Venus inconclusive, HCV inh inconclusive
CCCCCOC(=O)CSc1nc2c(c(=O)[nH]c(=O)n2C)n1Cc1ccc(Cl)cc1	HCV inh 2.8µM | HCV confirm 5.6µM | HCV cytotox inactive
COc1ccc(NC(=S)Nc2cccc([N+](=O)[O-])c2)cc1	none (no result: Vaccinia Venus, VACV mCherry inh)
CC1(C)Cc2c(c(N3CCCC3)nc3sc4c(N5CCNCC5)ncnc4c23)CO1	HCV inh 14.1µM (no result: Vaccinia Venus, VACV mCherry inh)
CNC(=O)NC(=O)C(C)OC(=O)c1c2c(nc3ccccc13)/C(=C/c1cccs1)CC2 (stereo not given)	HCV inh 2.8µM | HCV confirm 1.8µM | HCV cytotox 18µM
CC1(C)NC(=O)N(CC(=O)Nc2nc(-c3ccc(F)cc3)cs2)C1=O	HCV inh 3.55µM | HCV confirm inconclusive | HCV cytotox inactive
Nc1nc(-c2ccccc2)cc(N2CCCCC2)n1	Vaccinia Venus inconclusive
O=C(Nc1cccc(C(=O)N2CCCCC2)c1)C1CCC1	none
CCOC(=O)c1ccc(N2C(=O)c3n[nH]c(-c4cccs4)c3C2c2cccc(OC)c2)cc1 (stereo not given)	none (no result: HCV inh)
C/C(=N\NC(=O)c1cc(C2CC2)nc2ccccc12)c1ccc(C)s1	Vaccinia Venus inconclusive, VACV mCherry inh inconclusive
CC(C)CCNC(=O)COc1ccc2c(c1)C(=O)CC(C)(C)O2	none
Cc1cccc2c1-c1sc(C(=O)NCCCN3CCC(C)CC3)cc1CO2	HCV inh 5.01µM (no result: Vaccinia Venus, VACV mCherry inh) | HCV confirm 25µM | HCV cytotox inactive
Cc1ccc(NC(=O)CCNC(=O)Cn2cnc3ccccc3c2=O)cc1F	none
COc1ccc(-c2csc(NC(C)c3nc4cc(Cl)c(Cl)cc4n3CCCO)n2)cc1 (stereo not given)	Vaccinia Venus inconclusive, HCV inh 8.91µM, VACV mCherry inh inconclusive | HCV confirm 12.5µM | HCV cytotox inactive
COc1ccc(CC(=O)OCC(=O)NC2CCCCCC2)cc1OC	none
O=C(C[C@H]1C/C=C\CCCC(=O)OC[C@H]2CCCN2C1=O)NCCO	HCV inh inconclusive

Assay outcomes deposited in PubChem by National Center for Advancing Translational Sciences (NCATS).
